Source: PubChem BioAssay (Tox21)
Inconclusive results are not listed. Where a call stands in place of a potency, no number is given. Active and inactive are the calls of the source. Unless noted, the call rests on the fitted dose curve.

biological target: Thyrotropin-releasing hormone receptor (Homo sapiens) (UniProt P34981); experiment: qHTS assay to identify small molecule agonists of the thyrotropin-releasing hormone receptor (TRHR) signaling pathway (AID 1346891); conditions: TRHR-HEK293 calcium fluorescence, agonist mode; series mostly up to 57.6 µM;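 further: HEK293 cells expressing TRHR with calcium dye readout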
Sequence (P34981 whole entry, looked up): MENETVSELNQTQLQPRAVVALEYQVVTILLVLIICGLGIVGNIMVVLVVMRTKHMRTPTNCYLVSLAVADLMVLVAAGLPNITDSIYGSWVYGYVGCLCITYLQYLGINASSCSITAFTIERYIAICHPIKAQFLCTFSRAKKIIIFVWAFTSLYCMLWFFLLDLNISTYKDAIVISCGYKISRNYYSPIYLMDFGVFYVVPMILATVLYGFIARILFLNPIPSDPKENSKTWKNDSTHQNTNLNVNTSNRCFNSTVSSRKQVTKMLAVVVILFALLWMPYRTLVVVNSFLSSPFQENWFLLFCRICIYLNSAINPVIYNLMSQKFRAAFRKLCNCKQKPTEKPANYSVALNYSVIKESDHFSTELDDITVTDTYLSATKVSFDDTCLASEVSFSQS
Outline: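 Compounds were tested as agonists at 15 concentrations, in triplicate, on TRHR-Hek293 cells; calcium-sensitive dye fluorescence was recorded for 3 min following addition.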

Which Potency does the source give for `O=C(O)c1ccccc1C(=O)Nc1cccc2ccccc12` here?
Its Potency is “inactive”.

For `CNC(C)Cc1ccccc1OC` (stereo not given), which Potency is on record?
The Potency was “inactive”.

With `COC(=O)C(C)N(C(=O)Cc1ccccc1)c1c(C)cccc1C` (stereo not given) as the compound, how does the Potency read?
Its Potency is “inactive”.

With `CC(C)=CCOc1c2occc2cc2ccc(=O)oc12` as the compound, how does the Potency read?
The Potency was “inactive”.

Which Potency does the source give for `CCCCNP(N)(N)=S` here?
The Potency was “inactive”.

With `COC(=O)C(Br)CBr` (stereo not given) as the compound, how does the Potency read?
The Potency was “inactive”.

For `Cc1ccc2ccccc2c1`, which Potency is on record?
The Potency was “inactive”.

For `COC(C)(C)CCC[C@H](C)C/C=C/C(C)=C/C(=O)OC(C)C`, which Potency is on record?
The Potency was “inactive”.

For `COC(N)=O`, which Potency is on record?
Its Potency is “inactive”.

With `CCCC(=O)Cl` as the compound, how does the Potency read?
The Potency was “inactive”.

With `NC(=O)CI` as the compound, how does the Potency read?
Its Potency is “inactive”.

Which Potency does the source give for `CCBr` here?
The Potency was “inactive”.

Which Potency does the source give for `NNC(=O)c1cccnc1` here?
Its Potency is “inactive”.

Which Potency does the source give for `Cc1cc(=O)[nH]o1` here?
The Potency was “inactive”.

Which Potency does the source give for `N#CCc1ccccc1` here?
The Potency was “inactive”.

For `CC(Cl)Cl`, which Potency is on record?
Its Potency is “inactive”.

With `CCCN(CCCl)c1c([N+](=O)[O-])cc(C(F)(F)F)cc1[N+](=O)[O-]` as the compound, how does the Potency read?
The Potency was “inactive”.

For `COc1cc(CC(C)N)cc2c1OCO2` (stereo not given), which Potency is on record?
The Potency was “inactive”.

With `CCOP(=O)(OCC)SCCSCC` as the compound, how does the Potency read?
Its Potency is “inactive”.

Which Potency does the source give for `CCCCCCC#N` here?
The Potency was “inactive”.

Which Potency does the source give for `CC(C)(C)C(O)C(Oc1ccc(Cl)cc1)n1cncn1` (stereo not given) here?
Its Potency is “inactive”.

For `NC(=O)C(Cl)(Cl)Cl`, which Potency is on record?
Its Potency is “inactive”.

With `Brc1ccc(Oc2ccccc2)cc1` as the compound, how does the Potency read?
Its Potency is “inactive”.

Which Potency does the source give for `CCOP(O)OCC` here?
Its Potency is “inactive”.

With `Cc1ccc(N)cc1C` as the compound, how does the Potency read?
The Potency was “inactive”.

With `O=C(NC(=O)c1c(F)cccc1F)Nc1cc(Cl)c(Oc2ncc(C(F)(F)F)cc2Cl)c(Cl)c1` as the compound, how does the Potency read?
The Potency was “inactive”.

For `CCCN(CC1CC1)c1c([N+](=O)[O-])cc(C(F)(F)F)cc1[N+](=O)[O-]`, which Potency is on record?
The Potency was “inactive”.

With `C=CCC1([C@H](C)CCC)C(=O)NC(=O)NC1=O` as the compound, how does the Potency read?
Its Potency is “inactive”.

For `CCCCCCCCCCOC(=O)c1ccccc1C(=O)OCCCCCCCCCC`, which Potency is on record?
The Potency was “inactive”.

With `O=NN1CCCCCC1` as the compound, how does the Potency read?
The Potency was “inactive”.

For `C=CCCl`, which Potency is on record?
Its Potency is “inactive”.

Which Potency does the source give for `IC(I)=C(I)I` here?
The Potency was “inactive”.

With `CC1(C)[C@H](C=C(Cl)Cl)[C@@H]1C(=O)O[C@@H](C#N)c1cccc(Oc2ccccc2)c1` as the compound, how does the Potency read?
Its Potency is “inactive”.

For `C=CC(=O)OC(C)(C)C`, which Potency is on record?
The Potency was “inactive”.

With `CCOP(=S)(OCC)Oc1nc(Cl)c(Cl)cc1Cl` as the compound, how does the Potency read?
Its Potency is “inactive”.

tested on: not listed separately; experiment: Human pregnane X receptor (PXR) small molecule agonists, qHTS cell viability counter screen (AID 1346977; active means well fitted cell-killing curve with a large enough effect in the repeat runs; further: nearly all actives have a fitted effect of over 50% in size; further: potency means the concentration at half of the fitted maximal effect); conditions: PXR-Luc HepG2 viability, CellTiter-Fluor, 24 h; series mostly up to 92.4 µM
Outline: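 Viability counter screen: CellTiter-Fluor signal in PXR-Luc HepG2 cells, 24hr compound exposure, 37C, 5% CO2.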

For `O=C(O)c1ccccc1C(=O)Nc1cccc2ccccc12`, which Potency is on record?
Its Potency is “inactive”.

With `CNC(C)Cc1ccccc1OC` (stereo not given) as the compound, how does the Potency read?
The Potency was “inactive”.

With `COC(=O)C(C)N(C(=O)Cc1ccccc1)c1c(C)cccc1C` (stereo not given) as the compound, how does the Potency read?
Its Potency is “inactive”.

For `CC(C)=CCOc1c2occc2cc2ccc(=O)oc12`, which Potency is on record?
The Potency was “inactive”.

For `CCCCNP(N)(N)=S`, which Potency is on record?
Its Potency is “inactive”.

For `COC(=O)C(Br)CBr` (stereo not given), which Potency is on record?
Its Potency is “inactive”.

With `Cc1ccc2ccccc2c1` as the compound, how does the Potency read?
Its Potency is “inactive”.

For `COC(C)(C)CCC[C@H](C)C/C=C/C(C)=C/C(=O)OC(C)C`, which Potency is on record?
Its Potency is “inactive”.

For `COC(N)=O`, which Potency is on record?
Its Potency is “inactive”.

For `CCCC(=O)Cl`, which Potency is on record?
Its Potency is “inactive”.

With `NC(=O)CI` as the compound, how does the Potency read?
The Potency was “inactive”.

With `CCBr` as the compound, how does the Potency read?
Its Potency is “inactive”.

Which Potency does the source give for `NNC(=O)c1cccnc1` here?
Its Potency is “inactive”.

With `Cc1cc(=O)[nH]o1` as the compound, how does the Potency read?
The Potency was “inactive”.

With `N#CCc1ccccc1` as the compound, how does the Potency read?
Its Potency is “inactive”.

With `CC(Cl)Cl` as the compound, how does the Potency read?
The Potency was “inactive”.

For `CCCN(CCCl)c1c([N+](=O)[O-])cc(C(F)(F)F)cc1[N+](=O)[O-]`, which Potency is on record?
Its Potency is “inactive”.

For `COc1cc(CC(C)N)cc2c1OCO2` (stereo not given), which Potency is on record?
The Potency was “inactive”.

For `CCOP(=O)(OCC)SCCSCC`, which Potency is on record?
Its Potency is “inactive”.

For `CCCCCCC#N`, which Potency is on record?
The Potency was “inactive”.

For `CC(C)(C)C(O)C(Oc1ccc(Cl)cc1)n1cncn1` (stereo not given), which Potency is on record?
The Potency was “inactive”.

With `NC(=O)C(Cl)(Cl)Cl` as the compound, how does the Potency read?
Its Potency is “inactive”.

With `Brc1ccc(Oc2ccccc2)cc1` as the compound, how does the Potency read?
Its Potency is “inactive”.

For `CCOP(O)OCC`, which Potency is on record?
The Potency was “inactive”.

Which Potency does the source give for `Cc1ccc(N)cc1C` here?
Its Potency is “inactive”.

For `O=C(NC(=O)c1c(F)cccc1F)Nc1cc(Cl)c(Oc2ncc(C(F)(F)F)cc2Cl)c(Cl)c1`, which Potency is on record?
Its Potency is “inactive”.

With `CCCN(CC1CC1)c1c([N+](=O)[O-])cc(C(F)(F)F)cc1[N+](=O)[O-]` as the compound, how does the Potency read?
The Potency was “inactive”.

With `C=CCC1([C@H](C)CCC)C(=O)NC(=O)NC1=O` as the compound, how does the Potency read?
The Potency was “inactive”.

Which Potency does the source give for `CCCCCCCCCCOC(=O)c1ccccc1C(=O)OCCCCCCCCCC` here?
Its Potency is “inactive”.

For `O=NN1CCCCCC1`, which Potency is on record?
The Potency was “inactive”.

Which Potency does the source give for `C=CCCl` here?
Its Potency is “inactive”.

With `IC(I)=C(I)I` as the compound, how does the Potency read?
Its Potency is 17.2 µM (active).

With `CC1(C)[C@H](C=C(Cl)Cl)[C@@H]1C(=O)O[C@@H](C#N)c1cccc(Oc2ccccc2)c1` as the compound, how does the Potency read?
Its Potency is “inactive”.

For `C=CC(=O)OC(C)(C)C`, which Potency is on record?
The Potency was “inactive”.

For `CCOP(=S)(OCC)Oc1nc(Cl)c(Cl)cc1Cl`, which Potency is on record?
The Potency was “inactive”.
